Source: PubChem BioAssay AID588591 (National Center for Advancing Translational Sciences (NCATS), 2011)
Hit rate of the full screen: of about 390,000 compounds, about 4,700 (1.2%) were called active. A call without a number means that no potency is given here. Another 4% or so got no clear call; they are omitted. This is one part of a sample in which actives are shown more often than they occur. Calls come from the whole dose curve; as a rule, active = well fitted inhibition curve with a large enough effect; inconclusive = small, poorly fitted or top-dose-only effect, or another doubt; inactive = no such curve, though single readings can be large or run the other way.

These compounds were tested against DNA polymerase eta (Homo sapiens) (UniProt Q9Y253) (assay: qHTS for Inhibitors of Polymerase Eta). Conditions: recombinant Pol eta, fluorescent DNA replication assay; series mostly up to 114 µM.
Text: The Y-family of DNA polymerases, such as Pol eta, are specifically involved in DNA repair. Pol eta copies undamaged DNA with a lower fidelity than other DNA-directed polymerases. However, it accurately replicates UV-damaged DNA; when thymine dimers are present, this polymerase inserts the complementary nucleotides in the newly synthesized DNA, thereby bypassing the lesion and suppressing the mutagenic effect of UV-induced DNA damage. […] Thus, while pol eta's (and most likely iota's) normal function is to protect humans against the deleterious consequences of DNA damage, under certain conditions they can have deleterious effects on human health. As a consequence, we propose to utilize a high throughput replication assay to identify small molecule inhibitors of pol eta. In a collaboration between the National Institute of Child Health & Human Development (NICHD) and NIH Chemical Genomics Center, a high-throughput, fluorescent screen was developed to screen the NIH Molecular Libraries Small Molecule Repository (MLSMR). This screen is used to identify inhibitors of pol eta. NIH Chemical Genomics Center [NCGC] NIH Molecular Libraries Probe Centers Network [MLPCN] MLPCN Grant: MH090825 Assay Submitter (PI): Roger Woodgate, NICHD)
Three microliters of reagents (buffer in column 3 and 4 as negative control and 10 nM Pol eta in columns 1, 2, and 5-48) were dispensed into a 1,536-well black solid-bottomed plate. Compounds (23 nL) were transferred via Kalypsys pin tool equipped with 1536-pin array. The plates were then incubated for 15 min at room temperature, and 1 µL substrate (50 nM final concentration) was added to start the reaction and kinetically read twice at 0 min and 10 min on the Viewlux reader
Potency is the fitted concentration of half-maximal effect.

DNA polymerase eta (Homo sapiens), sequence (Q9Y253 whole entry, looked up): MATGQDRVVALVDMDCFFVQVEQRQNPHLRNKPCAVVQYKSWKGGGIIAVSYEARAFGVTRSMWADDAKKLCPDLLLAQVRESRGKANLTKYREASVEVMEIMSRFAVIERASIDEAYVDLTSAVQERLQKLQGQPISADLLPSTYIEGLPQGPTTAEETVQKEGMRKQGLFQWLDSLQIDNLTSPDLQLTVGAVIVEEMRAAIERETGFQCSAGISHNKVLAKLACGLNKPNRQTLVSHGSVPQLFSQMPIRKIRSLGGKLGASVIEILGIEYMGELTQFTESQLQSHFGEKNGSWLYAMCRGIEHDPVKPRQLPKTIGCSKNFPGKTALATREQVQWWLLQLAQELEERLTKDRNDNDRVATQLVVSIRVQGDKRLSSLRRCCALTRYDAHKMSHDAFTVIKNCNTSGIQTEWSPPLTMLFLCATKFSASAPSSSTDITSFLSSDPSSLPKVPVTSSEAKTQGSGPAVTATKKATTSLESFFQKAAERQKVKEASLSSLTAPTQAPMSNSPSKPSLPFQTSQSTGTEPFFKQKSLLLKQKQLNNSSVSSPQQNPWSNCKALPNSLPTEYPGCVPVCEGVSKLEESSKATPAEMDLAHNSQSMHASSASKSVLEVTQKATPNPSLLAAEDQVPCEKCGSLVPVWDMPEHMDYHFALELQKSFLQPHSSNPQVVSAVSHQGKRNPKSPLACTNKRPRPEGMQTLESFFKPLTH

Compound	Potency
COC(=O)C1=C(c2c(C)noc2C)C[C@@H]2CC[C@H]1N2C(=O)NCc1ccc2c(c1)OCO2	inactive
Cc1ccnc(-n2c(C)cc(/C=C3\C(=O)NC(=S)N(C)C3=O)c2C)c1	inactive
CC1=C(C(=O)Nc2ccccc2)SCCO1	inactive
CN1CCN(/N=C/c2c[nH]c3ccccc23)CC1	inactive
CN(C)c1ccc(/C=C2\CC3C4CC=C5CC(O)CCC5(C)C4CCC3(C)C2=O)cc1 (stereo not given)	inactive
Cc1c(C(=O)O)cccc1-n1c(C)cc(/C=C2\C(=O)NC(=O)N(c3ccc4c(c3)OCO4)C2=O)c1C	5.01 µM (active)
O=C1NC(=O)N(Cc2ccco2)C(=O)/C1=C\c1ccc(-c2ccc(F)cc2)o1	25.1 µM (active)
COC(=O)C(O)(c1ccc(NC(=O)c2ccco2)c(OC)c1)C(F)(F)F (stereo not given)	inactive
c1ccc2sc(N3CCNCC3)nc2c1	inactive
O=C1NC(=O)N(c2ccc(F)cc2)C(=O)/C1=C/c1ccc2c(c1)CCCN2Cc1ccccc1	20 µM (active)
O=C1NC(=O)N(CCc2ccc(F)cc2)C(=O)/C1=C/C=C/c1ccccc1	50.1 µM (active)
CN(C)S(=O)(=O)c1cc(C(=O)N2CCC(C(=O)O)(c3ccccc3)CC2)ccc1Cl	inactive
CN1CCc2nc(SC(C(=O)O)c3ccccc3)c(C#N)c(-c3cccs3)c2C1 (stereo not given)	31.6 µM (active)
CC(=O)c1c(O)n(C2CCCCCC2)c(=O)[nH]c1=O	inactive
CCC1(CC(C)c2ccccc2)C(=O)NC(=O)NC1=O (stereo not given)	inactive
C[C@H]1CN([C@@H](C)CO)C(=O)CCCn2nncc2CO[C@H]1CN(C)C(=O)Oc1ccccc1	inactive
Cn1c(O)c(C=Nc2ccc3c(c2)CCC3)c(=O)n(C)c1=O	inactive
CC1=C(C(=O)Nc2ccccc2)S(=O)(=O)CCO1	inactive
CN1C2C=C(N(C(=O)c3ccc(Cl)cc3)c3ccccc3)CC1CC2 (stereo not given)	inactive
COc1cccc(OC)c1C(=O)NC(=S)N1C[C@H]2C[C@H](C1)c1cccc(=O)n1C2	inactive
CCN(CC)C(=O)c1ccc(NC(=O)c2sccc2-c2ccccc2)cc1	inactive
c1ccc2c(c1)[I+]c1ccccc1-2	inactive
CCOC(=O)C1SC2(C(F)(F)C(F)F)CC1(O)c1c(c(OC)c3occc3c1OC)O2 (stereo not given)	inactive
Fc1cccc(F)c1CN1CCN(Cc2c(F)cccc2F)CC1	inactive
CC(=O)N1CN2CN(C(C)=O)CC(C(=O)c3ccc(Br)cc3)(C2)C1	inactive

Compound	Potency
Cn1cc(C(=O)OCC(=O)N2CCCC2)c2ccccc21	inactive
CN(c1ccccc1)c1ccc([N+](=O)[O-])c2nonc12	inactive
Nc1ccc([N+](=O)[O-])cc1	inactive
O=C1NC(=O)C(C/C=C/c2ccccc2)C(=O)N1	inactive
CC(C)c1ccc(OCC(=O)N2CCN(C)CC2)c(Br)c1	inactive
COc1ccc(N2C(=O)/C(=C/c3ccco3)C(=O)NC2=S)cc1	1.12 µM (active)
O=C(Nc1ccc(Cl)cc1C(=O)c1ccccc1)c1cc(Cl)cc(Cl)c1	inactive
Cc1ccc(P(=S)(c2ccc(C)o2)N2CCOCC2)o1	inactive
C=CCN(CC=C)C(=O)Nc1ccc(OCC)cc1	inactive
COc1ccc(C(=O)CC2C(=O)N(C)C(=O)N(C)C2=O)cc1	inactive
CC1CCCN1CCC(C(N)=O)(c1ccccc1)c1ccccc1 (stereo not given)	inactive
Cc1cc(C(=O)OCC(=O)Nc2c(F)cccc2F)c(C)n1C1CC1	inactive
COC(=O)N(c1ccc(OC)cc1)P1(=S)OCCC(C)O1 (stereo not given)	inactive
Cc1ccc(CN2CCCC(C(=O)c3ccc4c(c3)OCO4)C2)cc1C (stereo not given)	inactive
Cc1ccc(-n2c(C)cc(/C=C3\C(=O)NC(=O)N(C)C3=O)c2C)cc1C	11.2 µM (active)
Cc1cc2ccccn2c1C(C[N+](=O)[O-])c1c(F)cccc1Cl (stereo not given)	inactive
Cc1c(Oc2cc(NN3CCCCC3)c([N+](=O)[O-])cc2[N+](=O)[O-])cccc1[N+](=O)[O-]	inactive
COC(=O)C1=C(c2ccc(OCc3ccccc3)cc2)C[C@@H]2CC[C@H]1N2C(=O)NCc1ccc(Cl)cc1	inactive
C=CC12CN(C)[C@@H]3C4CO[C@H](C[C@H]41)[C@]1(C(=O)Nc4ccccc41)[C@@H]32 (stereo not given in full)	inactive
O=C1NC(=O)N(c2ccccc2)C(=O)/C1=C/c1ccc([N+](=O)[O-])s1	10 µM (active)
CN(C)/C=C(\C=[N+](C)C)c1[nH]ncc1[N+](=O)[O-]	inactive
CC(=NC1CCN(Cc2ccccc2)CC1)c1c(O)n(C)c(=O)n(C)c1=O	inactive
CCN(N=Nc1nonc1OC)c1nonc1OC	inactive
C[C@@H]1CC[C@@]2(OC1)O[C@H]1C[C@H]3[C@@H]4CC=C5C[C@@H](O)[C@H](O)C[C@]5(C)C4CC[C@]3(C)[C@H]1[C@@H]2C (stereo not given in full)	89.1 µM (active)
COc1cccc(CN2CCCC(C(=O)c3ccccc3SC)C2)c1O (stereo not given)	inactive

Compound	Potency
c1cc2c(cc1C1OCC3C(c4ccc5c(c4)OCO5)OCC13)OCO2 (stereo not given)	inactive
C[C@@H]1C[C@@H]2O[C@H]2/C=C\C=C\C(=O)Cc2c(Cl)c(O)cc(O)c2C(=O)O1	10 µM (active)
CCN1C(=O)NC(=O)C2(CCCC2)C1=O	inactive
O=C(O)C1C2CCC(O2)C1C(=O)O (stereo not given)	inactive
CC(=O)NBr	inactive
CCOc1ccc(-c2cc(C)n3nc(C(=O)Nc4ccc(C)c(C)c4)cc3n2)cc1	70.8 µM (active)
CC[N+](CC)(CC)CCCCCCCCCC[N+](CC)(CC)CC	inactive
Cc1cccc(N2C(=O)NC(=O)/C(=C\c3cnn(-c4ccccc4)c3)C2=O)c1	20 µM (active)
O=C(CCCn1c(=O)[nH]c2cc(Cl)ccc2c1=O)N1CCC2(CC1)OCCO2	inactive
CCN1CCN(c2nc3c(c(=O)[nH]2)CCC3)CC1	inactive
CCCCN1C2CCC1CC(OC(c1ccc(F)cc1)c1ccc(F)cc1)C2 (stereo not given)	inactive
CCOC(=O)C1=C(C)OC(N)=C(C(=O)OC)C12C(=O)Nc1ccc(Br)cc12 (stereo not given)	inactive
O=C1NC(=O)N(Cc2ccco2)C(=O)/C1=C\c1cccn1CCOc1ccccc1	79.4 µM (active)
Cc1cc(/C=C2/C(=O)NC(=O)N(Cc3ccco3)C2=O)c(C)n1-c1ccc(C(=O)O)cc1	17.8 µM (active)
Cn1c(O)c(C=NCCN2CCNCC2)c(=O)n(C)c1=O	inactive
Cc1cccc(OP(=O)(Oc2cccc(C)c2)OC(c2ccccc2)C(F)(F)F)c1 (stereo not given)	inactive
CCOC(=O)C(O)(c1ccc(N)c(OC)c1)C(F)(F)F (stereo not given)	inactive
COc1cccc(N2C(=O)NC(=O)/C(=C\c3ccc([N+](=O)[O-])s3)C2=O)c1	17.8 µM (active)
COc1ccc(-n2c(O)c(C(C)=Nc3ccc4c(c3)CCC4)c(=O)[nH]c2=O)cc1	inactive
COC(=O)C1=C(c2cc3ccccc3s2)C[C@@H]2CC[C@H]1N2C(=O)NC(C)C	inactive
Cc1ccc(-n2c(/C=C/c3cccc(C(F)(F)F)c3)nc3ccccc3c2=O)cc1	inactive
COc1ccc(C2C=C(C)Oc3c2c(=O)oc2ccccc32)cc1OC (stereo not given)	inactive
CCc1ccc(OCC(=O)N2CCN(CC(=O)Nc3ccccc3Cl)CC2)cc1	inactive
CCOC(=O)c1ncn2c1[C@@H]1CCCN1C(=O)c1cc(OC)ccc1-2	inactive
Cc1cccc(NC(=O)OC2CN3CCC2CC3)c1 (stereo not given)	inactive
